Bioassay records: PubChem, National Center for Advancing Translational Sciences (NCATS)
NPC1 prom act – NPC1 promoter activation; Huh7 NPC1 promoter luciferase reporter, 24 h; Potency, µM (top dose mostly 9.22 µM), for inactives: top-dose activation, hits mostly activators; 320,000 compounds, 2.4% hits; AID 485313; note: % of control where 0% means no effect; nearly all actives have a fitted effect of over 60% in size
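Huh7 reporter cells (NPC1 promoter driving luciferase) are dosed with compound for 24 h at 37 °C, 5% CO2; luciferase detection reagent is then added and luminescence measured after 10 min at ambient temperature.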
SMN2 splice up – enhancers of SMN2 splice variant expression; HEK293 SMN2-luciferase splicing reporter, luminescence, 30-36 h; Potency, µM (doses to about 46.1 µM), inactives show at the top dose activity change, positive = activation, actives largely listed as activators; 210,000 compounds, 2.8% hits; AID 1458; note: % of control where 0% means no effect; nearly all actives have a fitted effect of over 55% in size
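HEK293 cells carry an SMN2 minigene-luciferase reporter in which exon 7 inclusion puts luciferase in frame. Cells were seeded at 2000 cells/well, attached for 10-12 hours, then exposed to compounds for 30-36 hours at 37C before ONE-Glo luminescence.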
Rab9 promoter act – Rab9 promoter activation. Huh7 Rab9 promoter-luciferase reporter, luminescence, 24 h. Potency, µM (series often up to 9.22 µM), inactives show at the highest dose activation, negative = inhibition, hits mostly activators. 320,000 compounds, 2.8% hits. AID 485297; note: % of control where 0% means no effect; nearly all actives have a fitted effect of over 60% in size
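Quantitative HTS format; Huh7 Rab9-luciferase reporter cells (1500/well) receive compound 2 h post-plating, incubate 24 h at 37 °C, then get luciferase reagent for 10 min before luminescence reading.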
uPA generation – inhibitors of cell surface uPA generation. AID 540303. Potency, µM (highest dose often 38.3 µM), for the others: at the highest dose activity change, negative = inhibition, actives largely listed as inhibitors. cell surface uPA generation assay, qHTS. 330,000 compounds, 0.31% hits; active = well fitted inhibition curve with a large enough effect; inconclusive = small, poorly fitted or top-dose-only effect; inactive = no such curve, though single readings can be large or run the other way; tested in mouse RAW 264.7 cells; note: % is set by controls: 0 for no effect and ±100 for the full control effect; nearly all actives have a fitted effect of over 55% in size
FLuc counter – inhibits or activates purified firefly luciferase, miR-21 counter-screen. purified FLuc, Km substrates, luminescence inhibition. Potency, µM (top dose mostly 57.5 µM), inactives show top-dose activity change, negative = inhibition, actives largely listed as inhibitors. 360,000 compounds, 6.9% hits;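 note: plate controls were vehicle for no effect and reference inhibitor for full effect; nearly all actives have a fitted effect of over 55% in size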
Target sequence (P08659 whole entry, looked up): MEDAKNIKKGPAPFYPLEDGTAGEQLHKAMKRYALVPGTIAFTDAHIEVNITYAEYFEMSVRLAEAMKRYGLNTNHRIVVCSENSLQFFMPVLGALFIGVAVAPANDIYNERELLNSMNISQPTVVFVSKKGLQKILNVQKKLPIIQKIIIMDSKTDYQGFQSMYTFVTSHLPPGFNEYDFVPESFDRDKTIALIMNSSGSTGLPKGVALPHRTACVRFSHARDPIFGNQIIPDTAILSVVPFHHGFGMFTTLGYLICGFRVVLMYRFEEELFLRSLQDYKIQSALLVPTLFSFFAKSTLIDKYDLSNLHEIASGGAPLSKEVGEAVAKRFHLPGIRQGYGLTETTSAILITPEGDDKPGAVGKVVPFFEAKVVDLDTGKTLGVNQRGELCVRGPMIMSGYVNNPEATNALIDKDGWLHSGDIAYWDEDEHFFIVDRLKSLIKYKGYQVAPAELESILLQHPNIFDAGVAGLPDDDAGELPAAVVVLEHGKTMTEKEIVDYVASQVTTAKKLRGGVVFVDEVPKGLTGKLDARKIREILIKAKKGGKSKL
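Biochemical qHTS of compounds, final roughly 60 µM downward over six points, against 10 nM purified firefly luciferase using Km concentrations of substrates (10 uM D-luciferin, 10 uM ATP) in Tris acetate pH 7.5 buffer; luminescence output.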
ELG1 genotoxic – genotoxicity induction in ELG1-luciferase HEK293T cells; HEK293T ELG1-luciferase reporter, luminescence, 16 h; Potency, µM (doses to about 46 µM), for inactives: at the top dose activity change, positive = activation, hits mostly activators; 330,000 compounds, 1.3% hits; AID 504466; note: % of control where 0% means no effect; nearly all actives have a fitted effect of over 60% in size
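Genotoxicity was scored as increased ELG1-luciferase reporter signal, measured by ONE-Glo luminescence (30 min, room temperature). Compound or vehicle exposure of the HEK293T reporter cells lasted 16 hr at 37°C.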
The depositor's hits bear a star; ? = inconclusive; . = not tested or not shown; ! = not active in a repeat. This is a sample that favours compounds with a hit; in the whole collection about 7.3% have one here. Unless noted, calls come from the whole dose curve; as a rule, active = well fitted curve in the direction sought with a large enough effect; inconclusive = small, poorly fitted or top-dose-only effect, or another doubt; inactive = no such curve, though single readings can be large; an effect the other way counts as inactive or inconclusive. Potency is the fitted concentration of half-maximal effect.

SMILES	NPC1 prom act	SMN2 splice up	Rab9 promoter act	uPA generation	FLuc counter	ELG1 genotoxic
COc1ccc(CNC(=O)c2cc(-c3cccs3)on2)cc1	9%	-35%	6%	.	-18%	2%
Cc1ccc(-c2nc3c4cnn(-c5cc(Cl)ccc5Cl)c4ncn3n2)cc1	.	6%	.	.	-6%	.
CCOc1ccc(C(=O)NCCc2csc(-c3cccc(C)c3)n2)cc1	.	.	.	.	17µM*	.
COc1ccccc1-c1oc2ccccc2c1C#CC1(O)CCCCC1	.	.	.	4%	.	0%
Cc1ccc2c(c1)sc1nc(=O)n(-c3cccc(Cl)c3)c(=O)n12	1.6µM*	11µM*!	1.6µM*	0%	6%	?
CCn1nc(C(=O)OCC(=O)NCC(C)C)c2ccccc2c1=O	-5%	-4%	1%	-7%	-2%	3%
O=C(O)c1ccc(COc2ccccc2Cl)cc1	14%	12%	24%	.	21µM*	2%
CCCN(CCC)CCCNC(=O)c1nn(-c2cccc(OC)c2)c(=O)c2ccccc12	-1%	.	5%	9%	0%	-1%
Cc1ccccc1-c1nc2sc(-c3ccccc3)cc2c(=O)o1	-34%	-5%	9%	-2%	4.8µM*	6%
Cc1ccc(CSc2nnc(SCC(=O)N/N=C/c3c(C)nn(-c4ccccc4)c3C)s2)cc1	?	9%	?	0%	4.3µM*	-13%
O=C(N/N=C/c1ccccc1O)c1ccc2c(c1)OCO2	?	.	-17%	-3%	2.7µM*	15µM*
CC(C)c1ccc2oc3nc(N)c(C(=O)O)cc3c(=O)c2c1	0.32µM*	.	0.5µM*	.	0.43µM*	.
CCOC(=O)c1sc(NC(=O)C(C)Sc2nc(-c3ccccc3)cc(C(F)(F)F)n2)c(C(=O)OC)c1C (configuration not stated)	.	-4%	.	.	1%	.
CCOc1ccc(Nc2oc(-c3ccc(COc4ccccc4C)o3)nc2C#N)cc1	.	.	.	.	4%	.
CC(=O)c1nn(-c2ccc(OC(F)(F)F)cc2)nc1Nc1ccc(C)cc1	.	-6%	.	.	-5%	.
COc1ccc(NC(=O)CCCCCn2nnc3ccccc3c2=O)cc1OC	3%	.	-14%	11%	2%	-3%
O=C(CN1C(=O)CC(c2ccco2)Sc2ccccc21)Nc1ccc(C(F)(F)F)cc1 (configuration not stated)	.	-5%	.	.	-7%	.
Cc1ccc(C(=O)OCC(=O)c2cc(C)n(CC3CCCO3)c2C)cc1 (configuration not stated)	2.2µM*	-2%	2.2µM*	-3%	4.3µM*	?
CCOc1ccccc1CNC(=O)c1cc2c(=O)n(Cc3ccco3)ccc2nc1C	.	.	.	.	3%	.
COC(=O)c1ccc(NC(=O)CCc2c(C)nn(-c3ccc(N4CCOCC4)nn3)c2C)cc1	.	.	.	.	19µM*	.
Cc1ccc(/C=C/C(=O)Nc2ccc(S(=O)(=O)Nc3ncccn3)cc2)cc1	-5%	-2%	0%	-19%	9.5µM*	7%
Cc1cc2nc(/C(C#N)=C\c3ccc(-c4ccccc4C(=O)O)o3)[nH]c2cc1C	18%	.	5%	-8%	1.5µM*	3%
COc1ccc(/C=N/N(C(C)=O)c2nc(-c3ccc(C)cc3)cs2)cc1	-1%	-1%	3%	2%	-1%	0%
C/C(=N/NC(=O)c1ccc(C)s1)c1cccc(NC(=O)c2ccoc2C)c1	2%	.	27%	-7%	17µM*	-19%
O=C(Nc1cccc(-c2nn[nH]n2)c1)c1ccc(Br)s1	1%	.	27%	-27%	12µM*	-1%
COc1cccc(CC2(CO)CCCN(Cc3ccc(CO)o3)C2)c1 (configuration not stated)	-4%	.	0%	2%	2%	-2%
O=C(c1ccc(F)cc1)n1nc(-c2ccccc2)nc1NCc1ccco1	.	17%	.	.	0%	.
CCn1nc(C)c(/C=N/NC(=O)c2nc3nc(C)cc(C)n3n2)c1C	-5%	.	-7%	0%	1%	-2%
O=C(c1cc2ccccc2oc1=O)N1CCOCC1	?	.	?	1%	12µM*	?
